FBW7 activator = FBW7 E3 ligase activators, primary screen, biochemical, AlphaScreen, human; F-box/WD repeat-containing protein 7 (Homo sapiens), Q969H0; AlphaScreen FBW7–phospho-cyclin E peptide binding, activator screen; normalized activity (activation), % at 26.1 µM; 650,000 tested, 0.13% active; AID 1259310, 2017; in the data active means normalized activity above about 1.9%;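 further: purified mutant Fbw7 with reduced substrate affinity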
Target sequence (Q969H0 whole entry, looked up): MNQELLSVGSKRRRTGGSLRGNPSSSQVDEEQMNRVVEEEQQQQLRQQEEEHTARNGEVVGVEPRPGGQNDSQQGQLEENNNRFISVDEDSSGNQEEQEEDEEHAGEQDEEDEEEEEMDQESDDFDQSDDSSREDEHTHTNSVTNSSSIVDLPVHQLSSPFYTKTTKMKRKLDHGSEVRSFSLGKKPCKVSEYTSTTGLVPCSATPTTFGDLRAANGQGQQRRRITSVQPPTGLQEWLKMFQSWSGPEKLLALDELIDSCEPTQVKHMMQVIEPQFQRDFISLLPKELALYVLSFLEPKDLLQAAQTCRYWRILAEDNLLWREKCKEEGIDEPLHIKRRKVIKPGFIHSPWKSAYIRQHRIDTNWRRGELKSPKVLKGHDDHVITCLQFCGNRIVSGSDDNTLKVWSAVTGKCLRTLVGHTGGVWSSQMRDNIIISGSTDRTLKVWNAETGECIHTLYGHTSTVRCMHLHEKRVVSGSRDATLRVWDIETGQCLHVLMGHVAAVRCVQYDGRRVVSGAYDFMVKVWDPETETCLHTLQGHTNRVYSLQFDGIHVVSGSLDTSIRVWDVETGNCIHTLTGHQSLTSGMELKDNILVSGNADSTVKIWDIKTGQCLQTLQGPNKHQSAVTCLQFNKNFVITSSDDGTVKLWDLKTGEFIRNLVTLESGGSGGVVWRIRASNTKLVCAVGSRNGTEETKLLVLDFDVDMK
TEAD-YAP inh = TEAD-YAP interaction inhibition, primary screen, TEAD-YAP interaction inhibitor project, luminescence, HEK-TIYL cells | TEAD-Gal4/YAP UAS-luciferase luminescence | inhibition, % at 9.12 µM | 640,000 tested, 1.4% active; in the data active means inhibition above about 32%
MITF primary = MITF inhibitors, primary screen, biochemical, AlphaScreen, human; AlphaScreen MITF homodimerization, bead proximity signal; Microphthalmia-associated transcription factor (Homo sapiens), O75030; 650,000 tested, 0.91% active; inhibition, % at 2.6 µM; in the data active means inhibition above about 50%
GPR151 activ = activators of human GPR151, primary screen, cell-based, PathHunter beta-arrestin, luminescence. 650,000 tested, 1% active. activation, % at 11.2 µM. G-protein coupled receptor 151 (Homo sapiens), Q8TDV0. PathHunter beta-arrestin GPR151 cells. AID 1508602, 2020; in the data active means activation above about 4.9%
Each line names hits and unclear results; the compound was inactive in the other large screens; ! = a repeat was not active. Shown are actives, neighbours in structure and some others; about 3.4% of the full set was active somewhere.

CC(C)n1cnc2c(NCc3nc4ccccc4[nH]3)nc(N3CCCC3CO)nc21 (stereo not drawn)	TEAD-YAP inh 72
O=C(Nc1cccc(C(F)(F)F)c1)Nc1ccc(N2CCOCC2)c2nonc12	none
NS(=O)(=O)c1ccc(N/N=C/c2ccc(O)c(O)c2O)c([N+](=O)[O-])c1	MITF primary 70
CC(C)c1cc(C(=O)NCCc2ccccc2)nn1-c1nc2ccccc2s1	TEAD-YAP inh 44.4
CN1CCN(CCOCCOc2ccc(Br)cc2Cl)CC1	none
O=C1C(Cl)=C(Nc2cccc(C(F)(F)F)c2)C(=O)N1Cc1ccccc1	TEAD-YAP inh 75
COc1ccc(-c2nc(NCc3nc4ccccc4[nH]3)c3ncn(C(C)C)c3n2)cc1	TEAD-YAP inh 71
O=C(N/N=C/c1ccc2ccccc2c1)c1n[nH]c(=O)c2ccccc12	none
CCN(CC)c1ccc(/C=C/c2nc3ccccc3s2)cc1	TEAD-YAP inh 63.6
COc1cc(OC)c(OC)cc1CN1CCSCC1	none
COC(=O)Nc1nc2ccc(C(=O)c3ccc(F)cc3)cc2[nH]1	TEAD-YAP inh 35!
Cc1ccc2nc(-c3cc(NC(=O)c4cc5ccccc5o4)ccc3Cl)oc2c1	none
CCCC(C)NS(=O)(=O)c1ccc([N+](=O)[O-])cc1 (stereo not drawn)	none
CCOc1cc(Br)cc(/C=N/NC(=O)c2cccnc2)c1O	TEAD-YAP inh 77.6, MITF primary 52.8
Cn1c(=O)c2c(nc(Sc3ncnn3Cc3ccccc3)n2C)n(C)c1=O	none
COc1ccc(Cl)cc1C(=O)N1CCN(c2ccccc2F)CC1	TEAD-YAP inh 34.3
Cc1cc(C)n(CC(=O)NCCc2c[nH]c3ccccc23)n1	none
COc1ccc2c(c1)C(C)CC(C)(C)N2C(=O)CSc1ncccn1 (stereo not drawn)	none
CC(C)(C)c1ccc(C(=O)Nc2ccccc2C(N)=O)cc1	FBW7 activator 2.1, TEAD-YAP inh 56
O=C(NC1CC1)c1ccc(-c2cccc(C(=O)Nc3ccccc3)n2)cc1	none
O=C(Nc1ccc(F)cc1F)/C(=C\c1ccc2c(c1)OCO2)NC(=O)c1ccccc1Cl	none
Cc1onc(-c2ccccc2Cl)c1C(=O)Nc1ccc(-c2nc3ccccc3[nH]2)cc1	TEAD-YAP inh 32.5
COCCCn1c(=O)[nH]c2ncc(-c3ccccc3)nc21	none
Cc1ccc(C(=O)/C=C/Nc2ccc(Br)cc2F)o1	TEAD-YAP inh 77
c1ccc2cc(Nc3ncnc4[nH]ncc34)ccc2c1	none
COc1cccc(/C=N/NC(=S)Nc2cccnc2)c1	none
CCOc1cccc2c1OC(c1ccc(OC)cc1)N1N=C(c3cccc(OC)c3)CC21 (stereo not drawn)	TEAD-YAP inh 47
COc1cc(C(=O)OCC(=O)NC(C)C)c([N+](=O)[O-])cc1OC	none
O=C1CCCN1CCCNc1nc2ncnc(NCc3cccc(C(F)(F)F)c3)c2[nH]1	none
O=S(=O)(Nc1ccc(Br)c2cccnc12)c1ccccc1	TEAD-YAP inh 33
CN(C)CCNC(=O)c1ccc(S(=O)(=O)c2ccc(Br)cc2)c([N+](=O)[O-])c1	TEAD-YAP inh 55
O=C1N/C(=C/c2cccc(F)c2)C(=O)N1Cc1ccc(Br)cc1	TEAD-YAP inh 55
CCN1C(=O)/C(=C\c2cc(C)n(-c3ccc(OC)cc3)c2C)C(C(=O)OC)=C1C	MITF primary 76
CCN1C(=O)S/C(=C/c2cc(C)n(-c3ccc(O)cc3)c2C)C1=O	TEAD-YAP inh 80
CCC(C)NC(=O)c1cn(C2CCCCC2)c(=O)c2c1c1ccccc1n2C (stereo not drawn)	FBW7 activator 2.3
COc1ccc(CN2CCCCC2)cc1OC	none
CCc1cccc(CC)c1-n1c(SCC(=O)NC)nnc1-c1cccnc1	none
Cc1ccc(N/C(=N/S(=O)(=O)c2ccccc2)c2ccccc2)cc1	TEAD-YAP inh 44
O=C1CCCN1c1ccc(S(=O)(=O)Oc2ccc(Cl)cc2Cl)cc1	TEAD-YAP inh 61.2
CN(c1ccccc1)S(=O)(=O)c1ccc(C(=O)Nc2ccc(-c3nc4ccccc4[nH]3)cc2)cc1	none
NC(=O)c1c(NC(=O)c2cccc(Br)c2)sc2c1CCCC2	TEAD-YAP inh 47.1
CNC(=S)NNc1ccc(C)c(Cl)c1	none
COc1ccc2c(c1)CC(C(=O)Nc1ccc(-c3cn[nH]c3)cc1OCCO)CO2 (stereo not drawn)	TEAD-YAP inh 39
CCNc1nc2c(c(=O)n(C)c(=O)n2C)n1Cc1cccc(C)c1	TEAD-YAP inh 44.3
CCOc1ccc(S(=O)(=O)Nc2ccccc2CC)cc1	none
CCOCCCn1c(SCC(=O)Nc2ccccc2C(N)=O)nc2ccccc2c1=O	none
Nc1c(C(=O)Nc2ccc3c(c2)OCCO3)sc2nc3cc4c(cc3cc12)OCCO4	none
COc1ccc(NC(=O)CN2C(=O)C(C)Oc3ccc(C)cc32)cc1 (stereo not drawn)	none
Cc1ncn(-c2ccc(Nc3nccc(-c4cccc(S(C)(=O)=O)c4)n3)cc2)n1	TEAD-YAP inh 47
Nc1cccc2c1C(=O)c1c(oc3c1ccc1ccccc13)C2=O	TEAD-YAP inh 78
COc1ccc(S(=O)(=O)Oc2ccccc2NC(C)=O)c2ccccc12	TEAD-YAP inh 55
CCCN(CCC)CCSc1nc(O)c(C(C)C)c(=O)n1-c1ccccc1	none
Cc1cccc(CCNS(=O)(=O)c2c(C)n[nH]c2C)c1	none
CCC1CCC(C(=O)NC(C(=O)NCCc2ccc(S(N)(=O)=O)cc2)C(C)C)CC1 (stereo not drawn)	TEAD-YAP inh 40
CN1c2ncccc2C(=O)NC12CCN(C(=O)c1ccncc1)CC2	none
Cc1cccc(NC(=O)c2c(Cl)nc(Cl)c(Cl)c2Cl)c1C	TEAD-YAP inh 35.8
Oc1cccc(-c2nc3ccccc3[nH]2)c1	TEAD-YAP inh 47.1
COc1cccc2cc(-c3cc4cccc(OC)c4oc3=O)c(=O)oc12	none
COc1cc(OC)cc(C(=O)N/N=C(\C)CC(=O)Nc2ccccn2)c1	TEAD-YAP inh 55.9
Cc1ccc(/C=C2\SC(=S)N(CCCC(=O)Nc3cccnc3)C2=O)cc1	TEAD-YAP inh 34
Oc1ccc(/C=N/Nc2nnc3c(n2)[nH]c2ccccc23)c(O)c1O	MITF primary 111
COc1ccc(CN2CCCC(O)C2)cc1OC (stereo not drawn)	none
COc1cccc(/C=C2\SC(N)=NC2=O)c1OCC(=O)O	none
O=c1oc2cc(OCc3cc4c(cc3Cl)OCO4)ccc2c2c1CCC2	none
COc1cccc(/C=N\Nc2cc(C)c3ccccc3n2)c1OC	TEAD-YAP inh 60
Cc1ccc(/C=C2\CC/C(=C\c3ccc(C)o3)C2=O)o1	MITF primary 58
Cc1csc2nc(-c3ccc(NS(=O)(=O)c4cccnc4)cc3)cn12	TEAD-YAP inh 36
c1cc(-c2ocnc2-c2ccc3cn[nH]c3c2)cc(Nc2ccc(N3CCOCC3)cc2)n1	TEAD-YAP inh 58.4
CNC(=S)N/N=C\c1ccc([N+](=O)[O-])cc1	TEAD-YAP inh 34.1
